For some assays here: Potency and affinity values are given separately.
How the values were obtained:
Parameters in all cases: scale not given: direction of the effect not stated beside the values
[1] = biological target: Protein translocase subunit SecA (Escherichia coli (strain K12)) (UniProt P10408); assay: Assay to Identify E. coli SecA ATPase Inhibitors; assay type: functional; conditions: 30 µM
[2] = biological target: T1, Ubiquitin-activating enzyme e1, putative (Leishmania donovani (strain BPK282A1)) (UniProt E9BSI1); assay: Leishmania donovani Ubiquitin Activating Enzyme (LdE1); assay type: functional; conditions: 30 µM
T1 sequence (whole entry): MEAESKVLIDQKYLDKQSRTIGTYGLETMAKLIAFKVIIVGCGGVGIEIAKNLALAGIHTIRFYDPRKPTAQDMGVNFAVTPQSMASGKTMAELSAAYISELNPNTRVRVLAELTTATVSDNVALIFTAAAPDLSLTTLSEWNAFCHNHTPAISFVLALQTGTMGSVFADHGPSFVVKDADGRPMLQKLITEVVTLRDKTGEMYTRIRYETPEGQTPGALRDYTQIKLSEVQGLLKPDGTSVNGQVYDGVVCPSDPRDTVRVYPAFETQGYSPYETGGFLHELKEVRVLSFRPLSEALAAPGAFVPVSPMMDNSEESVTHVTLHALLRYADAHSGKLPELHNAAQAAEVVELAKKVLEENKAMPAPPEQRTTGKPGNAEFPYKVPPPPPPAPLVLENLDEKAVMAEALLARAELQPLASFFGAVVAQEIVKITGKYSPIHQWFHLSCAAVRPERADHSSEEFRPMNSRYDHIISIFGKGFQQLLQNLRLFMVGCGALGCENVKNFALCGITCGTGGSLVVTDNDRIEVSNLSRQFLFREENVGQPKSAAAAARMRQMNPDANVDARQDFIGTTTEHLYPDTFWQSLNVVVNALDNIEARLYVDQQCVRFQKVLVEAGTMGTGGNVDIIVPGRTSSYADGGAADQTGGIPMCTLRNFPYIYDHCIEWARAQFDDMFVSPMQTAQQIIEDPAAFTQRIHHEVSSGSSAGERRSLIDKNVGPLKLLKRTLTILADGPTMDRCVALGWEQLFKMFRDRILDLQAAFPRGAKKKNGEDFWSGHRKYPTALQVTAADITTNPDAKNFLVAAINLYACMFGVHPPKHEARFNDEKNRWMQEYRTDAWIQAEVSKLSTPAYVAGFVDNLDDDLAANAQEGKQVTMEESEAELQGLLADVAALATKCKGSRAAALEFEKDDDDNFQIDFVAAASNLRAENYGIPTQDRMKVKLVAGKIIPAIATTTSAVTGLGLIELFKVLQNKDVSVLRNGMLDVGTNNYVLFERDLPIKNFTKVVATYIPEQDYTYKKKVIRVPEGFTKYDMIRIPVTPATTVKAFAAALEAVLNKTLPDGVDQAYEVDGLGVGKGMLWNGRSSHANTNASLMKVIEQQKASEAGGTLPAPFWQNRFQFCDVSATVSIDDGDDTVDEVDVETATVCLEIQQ

[3] = biological target: AMP-activated protein kinase, AMPK (Homo sapiens) (UniProt P54646+O43741+P54619+Q9UGJ0+Q9Y478+Q13131+Q9UGI9); assay: AMP-dependent Kinase enzyme assay. An in vitro enzyme assay that detects ADP turnover that is directly proportional to AMPK activity. This uses naive AMPK that is activated during the assay with MK-8722; assay type: functional; conditions: 30 µM
[4] = biological target: Sialic acid-binding Ig-like lectin 9 (Homo sapiens) (UniProt Q9Y336); assay: Hs-Siglec9 ALPHAscreen SOP 20170721; conditions: 10 µM
Trypanosoma cruzi = assay: Trypanosoma cruzi phosphomannomutase and mannose-1-phosphate guanylyltransferase assay; assay type: functional; conditions: 10 µM
[5] = biological target: T2, Arginase-2, mitochondrial (Homo sapiens) (UniProt P78540); assay: in vitro enzyme assay to detect the production of urea directly proportional to the activity of Arginase II; assay type: functional; conditions: 33.3 µM; note: in the data most compounds retested in dose-response had high values
T2 sequence (whole entry): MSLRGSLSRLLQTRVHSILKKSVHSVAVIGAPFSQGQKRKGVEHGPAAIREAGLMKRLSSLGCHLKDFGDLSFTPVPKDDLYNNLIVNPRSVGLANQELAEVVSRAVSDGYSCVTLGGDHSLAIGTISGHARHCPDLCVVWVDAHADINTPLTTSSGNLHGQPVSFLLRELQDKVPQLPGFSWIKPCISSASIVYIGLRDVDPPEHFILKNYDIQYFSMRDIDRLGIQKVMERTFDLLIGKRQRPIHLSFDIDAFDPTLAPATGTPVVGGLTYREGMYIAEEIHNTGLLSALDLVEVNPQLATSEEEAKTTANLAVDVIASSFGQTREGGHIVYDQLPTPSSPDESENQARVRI

[6] = biological target: T3, Proteasome subunit beta (Trypanosoma cruzi) (UniProt O96673); assay: Trypanosoma cruzi proteasome chymotrypsin-like activity (TcProtChymo) assay.; note: in the data most compounds retested in dose-response had high values; assay type: functional; conditions: 9.37 µM
T3 sequence (whole entry): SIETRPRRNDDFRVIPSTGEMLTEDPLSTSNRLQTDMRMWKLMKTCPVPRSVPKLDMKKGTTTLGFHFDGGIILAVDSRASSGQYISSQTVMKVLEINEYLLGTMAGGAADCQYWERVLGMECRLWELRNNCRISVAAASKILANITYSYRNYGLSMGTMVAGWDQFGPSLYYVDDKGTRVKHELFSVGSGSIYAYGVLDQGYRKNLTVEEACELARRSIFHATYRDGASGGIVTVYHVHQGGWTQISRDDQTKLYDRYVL

Homo sapiens = species on record: Homo sapiens; assay: To identify inhibition of the IFN signalling (Jak-Stat) pathway via expression of an eGFP reporter gene under the control of an IFN-stimulated response element (ISRE) containing MxA promoter.; assay type: functional; conditions: 30 µM
[7] = biological target: T4, Tyrosyl-tRNA synthetase, putative (Trypanosoma cruzi (strain CL Brener)) (UniProt Q4DSP6); assay: Trypanosoma cruzi tyrosyl tRNA synthetase (TcYRS) _High Tyrosine SOP; assay type: functional; conditions: 30 µM; note: in the data most compounds retested in dose-response had high values
T4 sequence (whole entry): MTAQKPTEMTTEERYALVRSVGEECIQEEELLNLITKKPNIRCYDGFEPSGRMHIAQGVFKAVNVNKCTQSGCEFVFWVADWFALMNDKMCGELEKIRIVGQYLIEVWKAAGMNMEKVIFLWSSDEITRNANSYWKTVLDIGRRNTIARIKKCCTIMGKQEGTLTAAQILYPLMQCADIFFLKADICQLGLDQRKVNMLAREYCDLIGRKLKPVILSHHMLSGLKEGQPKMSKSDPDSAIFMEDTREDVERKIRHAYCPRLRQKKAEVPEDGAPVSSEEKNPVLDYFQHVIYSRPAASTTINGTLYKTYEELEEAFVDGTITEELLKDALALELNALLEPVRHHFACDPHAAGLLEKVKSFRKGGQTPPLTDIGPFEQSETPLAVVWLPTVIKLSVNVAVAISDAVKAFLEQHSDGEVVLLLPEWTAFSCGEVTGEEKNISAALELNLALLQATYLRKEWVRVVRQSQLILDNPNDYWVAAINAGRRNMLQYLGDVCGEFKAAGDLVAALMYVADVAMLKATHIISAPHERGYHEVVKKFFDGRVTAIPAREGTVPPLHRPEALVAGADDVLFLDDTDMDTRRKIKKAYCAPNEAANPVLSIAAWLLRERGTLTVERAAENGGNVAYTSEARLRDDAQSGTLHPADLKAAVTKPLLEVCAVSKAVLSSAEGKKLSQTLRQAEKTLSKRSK

[8] = biological target: T4, Tyrosyl-tRNA synthetase, putative (Trypanosoma cruzi (strain CL Brener)); assay: Trypanosoma cruzi tyrosyl tRNA synthetase (TcYRS) SOP; assay type: functional; conditions: 30 µM
[9] = biological target: Chromo domain-containing protein 1 (Saccharomyces cerevisiae (strain ATCC 204508 / S288c) (Baker's yeast)) (UniProt P32657); assay: ScCHD-1 Enzyme Inhibition Assay; assay type: functional; conditions: 30 µM; note: in the data most compounds retested in dose-response had high values
Chromo domain-containing protein 1 (Saccharomyces cerevisiae (strain ATCC 204508 / S288c) (Baker's yeast)), sequence (P32657 whole entry, the tested form may be a part): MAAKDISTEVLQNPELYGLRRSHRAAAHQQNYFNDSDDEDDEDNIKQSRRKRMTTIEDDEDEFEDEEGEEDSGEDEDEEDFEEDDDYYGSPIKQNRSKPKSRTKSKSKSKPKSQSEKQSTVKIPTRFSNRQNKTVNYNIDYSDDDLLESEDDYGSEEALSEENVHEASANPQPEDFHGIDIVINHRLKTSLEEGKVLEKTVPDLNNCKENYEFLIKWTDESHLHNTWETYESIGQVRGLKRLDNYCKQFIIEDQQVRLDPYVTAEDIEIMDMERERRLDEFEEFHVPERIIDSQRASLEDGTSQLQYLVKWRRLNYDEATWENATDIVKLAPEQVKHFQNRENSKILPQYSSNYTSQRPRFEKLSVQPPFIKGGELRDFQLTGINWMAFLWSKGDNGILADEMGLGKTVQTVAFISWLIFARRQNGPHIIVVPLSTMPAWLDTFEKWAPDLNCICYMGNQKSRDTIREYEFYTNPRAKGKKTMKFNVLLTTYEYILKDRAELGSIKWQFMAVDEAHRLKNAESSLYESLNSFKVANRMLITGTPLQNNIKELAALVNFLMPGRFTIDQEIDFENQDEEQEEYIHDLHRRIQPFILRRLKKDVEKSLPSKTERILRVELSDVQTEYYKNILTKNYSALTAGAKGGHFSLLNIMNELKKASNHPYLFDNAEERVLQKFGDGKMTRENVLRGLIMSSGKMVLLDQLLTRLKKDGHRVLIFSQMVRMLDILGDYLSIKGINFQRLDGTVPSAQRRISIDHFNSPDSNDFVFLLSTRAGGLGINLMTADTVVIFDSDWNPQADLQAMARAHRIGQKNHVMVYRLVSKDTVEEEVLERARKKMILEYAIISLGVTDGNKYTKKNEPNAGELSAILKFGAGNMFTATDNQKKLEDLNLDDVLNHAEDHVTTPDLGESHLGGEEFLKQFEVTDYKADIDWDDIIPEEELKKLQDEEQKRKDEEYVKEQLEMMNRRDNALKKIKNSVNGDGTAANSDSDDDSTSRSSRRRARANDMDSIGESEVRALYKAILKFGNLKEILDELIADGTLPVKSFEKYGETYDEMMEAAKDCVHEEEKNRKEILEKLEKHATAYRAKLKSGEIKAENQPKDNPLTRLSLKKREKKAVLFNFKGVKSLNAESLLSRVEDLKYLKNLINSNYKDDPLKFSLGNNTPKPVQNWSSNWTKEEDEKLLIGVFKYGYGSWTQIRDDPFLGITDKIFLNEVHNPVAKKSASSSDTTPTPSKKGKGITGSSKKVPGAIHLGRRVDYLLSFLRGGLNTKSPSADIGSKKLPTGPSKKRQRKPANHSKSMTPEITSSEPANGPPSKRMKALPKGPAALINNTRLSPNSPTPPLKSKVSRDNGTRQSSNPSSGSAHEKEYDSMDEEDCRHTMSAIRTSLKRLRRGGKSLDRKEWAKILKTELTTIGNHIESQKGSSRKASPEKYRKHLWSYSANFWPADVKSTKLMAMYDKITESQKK

Sialic acid-binding Ig-like lectin 9 (Homo sapiens), sequence (Q9Y336 whole entry): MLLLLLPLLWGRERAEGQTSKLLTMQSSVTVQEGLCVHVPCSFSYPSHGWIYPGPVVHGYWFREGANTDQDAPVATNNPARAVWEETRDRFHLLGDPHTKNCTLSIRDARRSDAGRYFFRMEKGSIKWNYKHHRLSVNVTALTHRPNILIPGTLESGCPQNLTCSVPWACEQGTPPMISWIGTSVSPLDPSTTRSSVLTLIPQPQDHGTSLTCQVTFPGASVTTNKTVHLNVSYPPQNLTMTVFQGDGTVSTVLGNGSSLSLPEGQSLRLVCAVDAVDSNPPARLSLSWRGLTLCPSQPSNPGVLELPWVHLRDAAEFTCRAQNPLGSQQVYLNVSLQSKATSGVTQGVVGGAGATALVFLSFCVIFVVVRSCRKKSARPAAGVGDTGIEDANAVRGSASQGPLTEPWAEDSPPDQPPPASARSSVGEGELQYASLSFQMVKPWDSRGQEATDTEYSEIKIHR
Protein translocase subunit SecA (Escherichia coli (strain K12)), sequence (P10408 whole entry): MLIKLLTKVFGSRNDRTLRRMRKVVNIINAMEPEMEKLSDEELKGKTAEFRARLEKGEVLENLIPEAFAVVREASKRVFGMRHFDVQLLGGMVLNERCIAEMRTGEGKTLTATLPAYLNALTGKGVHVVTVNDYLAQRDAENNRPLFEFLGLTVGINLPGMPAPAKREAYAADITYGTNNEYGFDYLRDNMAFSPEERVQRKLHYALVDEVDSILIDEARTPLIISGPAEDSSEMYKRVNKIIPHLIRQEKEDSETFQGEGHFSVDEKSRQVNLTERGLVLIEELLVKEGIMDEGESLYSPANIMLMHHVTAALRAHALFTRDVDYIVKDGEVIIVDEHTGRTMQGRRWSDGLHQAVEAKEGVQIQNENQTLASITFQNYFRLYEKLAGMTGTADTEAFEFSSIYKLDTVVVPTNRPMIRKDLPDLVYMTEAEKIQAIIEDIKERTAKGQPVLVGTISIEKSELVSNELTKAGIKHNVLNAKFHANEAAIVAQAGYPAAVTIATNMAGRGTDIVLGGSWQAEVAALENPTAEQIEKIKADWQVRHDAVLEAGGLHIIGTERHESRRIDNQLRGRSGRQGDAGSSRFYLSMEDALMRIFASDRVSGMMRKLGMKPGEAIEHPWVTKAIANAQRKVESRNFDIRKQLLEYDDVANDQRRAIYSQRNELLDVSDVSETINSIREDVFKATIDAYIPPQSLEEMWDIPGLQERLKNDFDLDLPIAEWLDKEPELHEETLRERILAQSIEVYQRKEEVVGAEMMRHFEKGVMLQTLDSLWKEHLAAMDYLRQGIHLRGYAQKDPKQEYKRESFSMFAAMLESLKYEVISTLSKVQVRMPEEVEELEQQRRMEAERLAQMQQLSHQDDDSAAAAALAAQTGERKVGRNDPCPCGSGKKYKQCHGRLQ

SMILES | Percent Effect [1] [%] | Percent Effect [2] [%] | Percent Effect [3] [%] | Percent Effect [4] [%] | Percent Effect (Trypanosoma cruzi) [%] | Percent Effect [5] [%] | Percent Effect [6] [%] | Percent Effect (Homo sapiens) [%] | Percent Effect [7] [%] | Percent Effect [8] [%] | Percent Effect [9] [%]
CN(C)S(=O)(=O)N1CCC2(COCc3cnc(-c4ccccc4)nc32)C1 (configuration not stated) | -3.52 | 13.3 | 1.46 | -2.12 | 4.44 | -1.25 | 12.3 | 12.3 | -8.33 | 2.5 | -4.77
CS(=O)(=O)N1CCC(C(=O)NC(Cc2ccsc2)c2nccs2)CC1 (configuration not stated) | -5.37 | 9.46 | 6.1 | -1.37 | -3.36 | -1.16 | 2.65 | 12.9 | 0 | 11.7 | 2.8
Cc1csc(N2CCN(CC(=O)Nc3nncs3)CC2C)n1 (configuration not stated) | -3.67 | 0 | -9.26 | 8.6 | -0.836 | -3.88 | 5.92 | 9.1 | 3.96 | -1.22 | 10.3
COCC1CC2(CCN(C(=O)c3cccn3C)CC2)CN1C(C)C (configuration not stated) | -2.49 | -13.5 | 4.17 | -2.06 | 1.37 | -1.67 | 0.761 | -12.3 | 7.92 | 3.66 | -4.39
Cc1ccc2cc(CNCCCO)c(=O)[nH]c2c1 | 2.35 | 9.46 | 7.11 | -4.27 | -5.34 | 4.41 | 5.15 | 8.44 | 1.07 | 9.09 | -13.8
Fc1cccc(-n2ccc(CN3CCCCC3Cn3cncn3)n2)c1 (configuration not stated) | -3.79 | -7.59 | 0.842 | 2.62 | -2.74 | -1.14 | -2.21 | 17 | -2.46 | -8.86 | 2.75
CC(C)CCn1c(=O)nc2n1C(=O)N(c1ccc(F)cc1)C2 | -5.09 | -2.63 | 10.5 | -4.96 | -1.46 | -10.7 | 12.4 | 13.5 | -2.13 | -10.4 | 15.2
Cc1cc(C)n(CC2CCCN2C(=O)c2ccc3c(c2)nnn3C)n1 (configuration not stated) | -3.73 | 8.22 | -3.73 | -4.94 | -2.94 | 7.27 | 14.9 | -9.03 | 3.23 | 7.5 | -4.89
Cc1ccccc1C1(CNC(=O)NCCc2nnc3n2CCC3)CC1 | -1.76 | -5.26 | -101 | 5.17 | -3.41 | -2.37 | 7.19 | -19.3 | 0 | -2.6 | -0.461
Cc1cnc(CN2CCOC(Cn3nc(C)nc3C)C2)cn1 (configuration not stated) | -1.64 | 17.7 | -6.35 | 2.13 | 4.82 | 3.42 | 15.8 | -21.9 | 6.4 | 24.1 | -3.57
Cc1nc(COCc2cnc3n2CCN(C2CCC2)C3C)cs1 (configuration not stated) | -2.77 | 5.33 | -2.96 | 12.2 | 5.21 | -57.2 | 10.8 | -7.58 | 3.12 | 7.5 | -6.66
O=C(Cn1cnc(-c2ccccc2)cc1=O)Nc1ccncc1 | -2.42 | 20.8 | -3.34 | -1.53 | 2.07 | 1.94 | 16.9 | 26.1 | 6.35 | 16.7 | -9.23
COc1cc(C(=O)N(Cc2cnn(C)c2)C(C)C)ccc1OCC(N)=O | -7.3 | 18.4 | -10.1 | -6.52 | -5.32 | 0 | 10.4 | 9.36 | 0.493 | 6.17 | -2.3
COCCOc1ccc(NC(=O)C2CCC2)cn1 | -2.7 | 17.7 | 1.58 | -6 | 0.85 | 5.7 | 15.6 | -2.54 | 9.36 | 16.5 | -6.65
c1ccc2oc(CCCN3CCCC3Cn3cncn3)nc2c1 (configuration not stated) | -1.49 | 0 | 0.485 | 12.2 | -1.02 | 3.51 | 5.92 | 13.6 | 7.92 | 6.1 | 7.47
COCCN(C)C(=O)Cn1cccc(OC)c1=O | -0.736 | 5.48 | -9.15 | 4.8 | -8.53 | 3.99 | 18.4 | 4.06 | -3.12 | -1.24 | -2.41
Cc1ccc(CN2CCc3ncc(CNS(C)(=O)=O)n3CC2)o1 | -0.0355 | 8.22 | -1.38 | 6.78 | -5.56 | -1.6 | 15.3 | 16.8 | 7.29 | 16.1 | -0.506
Cc1ccc(C2CCCN2Cc2nc3c(cnn3C)c(=O)[nH]2)cc1C (configuration not stated) | -4.42 | 27.9 | -6.55 | -1.46 | 5.19 | -1.52 | 13.8 | 4.19 | 7.39 | 24.1 | -5.15
CCC(=O)NCC(=O)NCc1cc(Br)ccc1OC(F)F | -3.84 | 18.7 | -6.58 | 53.5 | 3.41 | 18.8 | 7.15 | -3.97 | 7.1 | 18.5 | -8.96
CC(O)CN1CCN(C(=O)c2cc3ccccc3[nH]c2=O)CC1 (configuration not stated) | -2.78 | 2.63 | -2.27 | 10.3 | -3.8 | -4.73 | 13.1 | -25.9 | 1.06 | -5.2 | -3.52
Cc1ccc(CN2CC[C@H]3OCC[C@@H](c4nc(C)no4)[C@H]3C2)cc1 | -4.22 | 5.41 | 2.69 | -2.48 | 7.14 | -4.14 | 15.3 | -21.7 | 0 | 10.3 | 0.212
Cc1cc(C)n(CC2CCCN2C(=O)c2cnn(C)c2C2CC2)n1 (configuration not stated) | -0.918 | 2.7 | 11.2 | 10.3 | 0.65 | -0.554 | 0.718 | 9.84 | 2.97 | 1.22 | 10.5

Reference: ChEMBL document CHEMBL3988442, “University of Dundee, Small-Polar-MMV Screening Library” (2021)
